Source: PubChem BioAssay AID1159580 (chemical genetic matrix, 2015)
Several values for one entry are separate records, joined by “and”; a condition that tells them apart may be missing. Equal values may be shown once. About 2,000 (36%) of roughly 5,500 compounds were called active. Not shown: some 18% with an inconclusive outcome. No stated cut-off is given here; in the data, active means normalized growth mostly below about 0.91 (no sharp cut-off); inconclusive means no clear call, values can overlap the other calls; inactive means mostly above about 0.92. The list shows a part of the results.

Assay: chemical genetic growth profiling, strain panel (AID 1159580);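 further: tested at 20 µM; growth read once vehicle control cultures reached saturation at 30 °C; 1 = growth at the plate median or of vehicle wells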
Settings: S. cerevisiae deletion strains, growth OD
[1] = locus YAL013W, strain DEP1, stronger effect = lower value
[2] = locus YBR229C, strain ROT2, stronger effect = lower value
[3] = locus YDL101C, strain DUN1, stronger effect = lower value
[4] = locus YDR150W, strain NUM1, stronger effect = lower value
[5] = locus YEL061C, strain CIN8, stronger effect = lower value
[6] = locus YHR030C, strain SLT2, stronger effect = lower value
[7] = locus YJL187C, strain SWE1, stronger effect = lower value
[8] = locus YJR043C, strain POL32, stronger effect = lower value
[9] = locus YJR075W, strain HOC1, stronger effect = lower value
[10] = locus YLR039C, strain RIC1, stronger effect = lower value
[11] = locus YLR262C, strain YPT6, stronger effect = lower value
[12] = locus YMR263W, strain SAP30, stronger effect = lower value

Measured: normalized growth

Cc1ccc2c(c1)N(CCO)C(C)(C)CC2C (centres undefined)
inactive: [1] 1 | [2] 0.997 | [3] 0.97 | [4] 0.909 | [5] 1.03 | locus YGR078C, strain PAC10, stronger effect = lower value 0.986 | [6] 0.982 | locus YHR087W, strain rtc3, stronger effect = lower value 0.961 | [7] 1 | [8] 0.98 | [9] 0.975 | [10] 0.969 | locus YLR058C, strain SHM2 (second series), stronger effect = lower value 0.988 | locus YLR085C, strain ARP6, stronger effect = lower value 1.03 | [11] 0.955 | locus YML094W, strain GIM5, stronger effect = lower value 0.993 | locus YMR219W, strain ESC1, stronger effect = lower value 0.987 | [12] 0.997 | locus YNL153C, strain GIM3, stronger effect = lower value 1 | locus YNL298W, strain CLA4 (second series), stronger effect = lower value 1.04 | locus YNL322C, strain KRE1, stronger effect = lower value 1 | locus YNR030W, strain Alg12, stronger effect = lower value 0.986 | locus YOL006C, strain TOP1, stronger effect = lower value 1.02 | locus YPL055C, strain LGE1, stronger effect = lower value 0.962 | locus YPL241C, strain CIN2, stronger effect = lower value 0.998 | locus YPR135W, strain CTF4, stronger effect = lower value 0.953

COc1cc(OC)c(OC)cc1C=O
inactive: [1] 0.991 | locus YAL021C, strain ccr4, stronger effect = lower value 1.01 | locus YAL026C, strain drs2, stronger effect = lower value 1 | locus YAL030W, strain snc1, stronger effect = lower value 0.998 | locus YBL061C, strain skt5, stronger effect = lower value 0.991 | locus YBR009C, strain hhf1, stronger effect = lower value 0.993 | locus YBR021W, strain FUR4, stronger effect = lower value 1.03 | locus YBR023C, strain chs3, stronger effect = lower value 0.991 | locus YBR171W, strain sec66, stronger effect = lower value 0.991 | [2] 1.01 | locus YBR231C, strain swc5, stronger effect = lower value 0.998 | locus YBR279W, strain paf1, stronger effect = lower value 0.997 | locus YCL011C, strain gbp2, stronger effect = lower value 1 | locus YCL016C, strain dcc1, stronger effect = lower value 0.995 | locus YCL029C, strain bik1, stronger effect = lower value 0.972 | locus YCL061C, strain MRC1, stronger effect = lower value 0.996 | locus YCL069W, strain vba3, stronger effect = lower value 0.999 | locus YCR088W, strain abp1, stronger effect = lower value 0.999 | locus YDL005C, strain med2, stronger effect = lower value 0.985 | locus YDL035C, strain GPR1, stronger effect = lower value 1.01 | locus YDL040C, strain nat1, stronger effect = lower value 0.998 | locus YDL074C, strain BRE1, stronger effect = lower value 1 | [3] 1.02 | locus YDL185W, strain tfp1, stronger effect = lower value 0.94 | locus YDL192W, strain arf1, stronger effect = lower value 0.997 | locus YDR001C, strain nth1, stronger effect = lower value 0.999 | locus YDR069C, strain doa4, stronger effect = lower value 0.991 | locus YDR101C, strain arx1, stronger effect = lower value 0.989 | locus YDR137W, strain rgp1, stronger effect = lower value 0.973 | [4] 0.991 | locus YDR159W, strain sac3, stronger effect = lower value 1 | locus YDR162C, strain NBP2, stronger effect = lower value 1.06 | locus YDR195W, strain ref2 1.01 | locus YDR297W, strain sur2, stronger effect = lower value 0.989 | locus YDR318W, strain mcm21, stronger effect = lower value 0.994 | locus YDR334W, strain swr1, stronger effect = lower value 0.987 | locus YDR335W, strain msn5, stronger effect = lower value 1 | locus YDR388W, stronger effect = lower value 0.988 | locus YDR392W, strain spt3, stronger effect = lower value 0.999 | locus YDR502C, strain sam2, stronger effect = lower value 0.995 | locus YEL003W, strain gim4, stronger effect = lower value 0.999 | locus YEL037C, strain rad23, stronger effect = lower value 1 | locus YEL061C, strain CIN8 (second series), stronger effect = lower value 1 | [5] 1.01 | locus YER015W, strain faa2, stronger effect = lower value 0.997 | locus YER016W, strain bim1, stronger effect = lower value 0.994 | locus YER110C, stronger effect = lower value 0.968 | locus YER111C, strain swi4, stronger effect = lower value 1 | locus YER155C, strain BEM2 (second series), stronger effect = lower value 1 | locus YER155C, strain BEM2, stronger effect = lower value 0.991 | locus YER167W, strain BCK2, stronger effect = lower value 1.02 | locus YFR010W, strain ubp6, stronger effect = lower value 0.999 | locus YGL078C, strain dbp3, stronger effect = lower value 0.986 | locus YGL086W, strain mad1, stronger effect = lower value 0.984 | locus YGL167C, strain pmr1, stronger effect = lower value 1 | locus YGL173C, strain kem1, stronger effect = lower value 0.997 | locus YGL227W, strain vid30, stronger effect = lower value 0.992 | locus YGL240W, strain doc1, stronger effect = lower value 1.02 | locus YGL248W, strain PDE1, stronger effect = lower value 1.06 | locus YGL253W, strain hxk2, stronger effect = lower value 0.992 | locus YGR135W, strain pre9, stronger effect = lower value 1.03 | locus YGR252W, strain gcn5, stronger effect = lower value 1.08 | locus YHR013C, strain ard1, stronger effect = lower value 1.02 | locus YHR027C, strain rpn1, stronger effect = lower value 0.994 | [6] 0.994 and 0.979 | locus YHR079C, strain IRE1 (second series), stronger effect = lower value 0.987 | locus YHR079C, strain IRE1, stronger effect = lower value 0.996 | locus YHR094C, strain hxt1, stronger effect = lower value 1 | locus YHR129C, strain ARP1, stronger effect = lower value 1.02 | locus YHR142W, strain chs7, stronger effect = lower value 0.998 | locus YHR200W, strain rpn10, stronger effect = lower value 0.978 | locus YIL066C, strain RNR3, stronger effect = lower value 1.04 | locus YIL073C, strain SPO22, stronger effect = lower value 0.955 | locus YIL125W, strain kgd1, stronger effect = lower value 0.998 | locus YIR030C, strain dcg1, stronger effect = lower value 0.99 | locus YJL092W, strain hpr5, stronger effect = lower value 0.995 | locus YJL095W, strain BCK1 (second series), stronger effect = lower value 0.99 | locus YJL095W, strain BCK1, stronger effect = lower value 1.09 and 0.989 | locus YJL115W, strain asf1, stronger effect = lower value 1 | locus YJL129C, strain trk1, stronger effect = lower value 1 | locus YJL134W, strain LCB3, stronger effect = lower value 0.987 | locus YJL154C, strain vps35, stronger effect = lower value 0.995 | locus YJL164C, strain tpk1, stronger effect = lower value 1 | locus YJL166W, strain qcr8, stronger effect = lower value 1.01 | locus YJL168C, strain set2, stronger effect = lower value 0.991 | locus YJL187C, strain SWE1 (second series), stronger effect = lower value 1.04 | [7] 0.991 | [8] 0.986 | locus YJR066W, strain TOR1, stronger effect = lower value 0.916 | [9] 1.01 | locus YKL009W, strain mrt4, stronger effect = lower value 0.972 | locus YKL068W, stronger effect = lower value 0.985 | locus YKL085W, strain MDH1 (second series), stronger effect = lower value 0.988 | locus YKL085W, strain MDH1, stronger effect = lower value 0.988 | locus YKL160W, strain elf1, stronger effect = lower value 1 | locus YKR001C, strain vps1, stronger effect = lower value 1.02 | locus YKR026C, strain gcn3, stronger effect = lower value 0.994 | locus YKR091W, strain srl3, stronger effect = lower value 0.997 | locus YLL001W, strain dnm1, stronger effect = lower value 1.01 | locus YLL026W, stronger effect = lower value 0.99 | locus YLL041C, strain sdh2, stronger effect = lower value 0.996 | locus YLR027C, strain aat2, stronger effect = lower value 1.01 | [10] 0.989 | locus YLR058C, strain SHM2, stronger effect = lower value 1.03 | locus YLR102C, strain apc9, stronger effect = lower value 0.971 | locus YLR113W, strain HOG1, stronger effect = lower value 1.01 | locus YLR221C, strain rsa3, stronger effect = lower value 0.992 | locus YLR258W, strain gsy2, stronger effect = lower value 1 | locus YLR262C, strain YPT6 (second series), stronger effect = lower value 0.985 | [11] 1.02 | locus YLR268W, strain sec22, stronger effect = lower value 0.97 | locus YLR320W, strain mms22, stronger effect = lower value 0.995 | locus YLR330W, strain CHS5, stronger effect = lower value 1.01 | locus YLR342W, strain FKS1 (second series), stronger effect = lower value 1.05 | locus YLR342W, strain FKS1, stronger effect = lower value 0.997 | locus YLR357W, strain rsc2, stronger effect = lower value 0.957 | locus YLR370C, strain arc18, stronger effect = lower value 0.997 | locus YLR371W, strain rom2, stronger effect = lower value 0.993 | locus YLR384C, strain iki3, stronger effect = lower value 1.01 | locus YLR418C, strain cdc73, stronger effect = lower value 1.02 | locus YML016C, strain PPZ1, stronger effect = lower value 1.01 | locus YML032C, strain rad52, stronger effect = lower value 1.04 | locus YML120C, strain ndi1, stronger effect = lower value 0.999 | locus YML124C, strain tub3, stronger effect = lower value 0.984 | locus YMR058W, strain fet3, stronger effect = lower value 1 | locus YMR078C, strain ctf18, stronger effect = lower value 0.982 | locus YMR125W, strain sto1, stronger effect = lower value 0.991 | locus YMR129W, stronger effect = lower value 0.989 | locus YMR205C, strain PFK2, stronger effect = lower value 1 | locus YMR223W, strain ubp8, stronger effect = lower value 1 | locus YMR231W, strain pep5, stronger effect = lower value 0.989 | [12] 1.01 | locus YMR307W, strain GAS1, stronger effect = lower value 1.09 | locus YNL067W, strain RPL9B, stronger effect = lower value 1.04 | locus YNL071W, strain lat1, stronger effect = lower value 1 | locus YNL183C, strain NPR1, stronger effect = lower value 0.946 | locus YNL209W, strain ssb2, stronger effect = lower value 0.996 | locus YNL233W, strain BNI4, stronger effect = lower value 1.06 | locus YNL248C, strain rpa49, stronger effect = lower value 1 | locus YNL250W, strain rad50, stronger effect = lower value 0.964 | locus YNL271C, strain bni1, stronger effect = lower value 0.982 | locus YNL298W, strain CLA4, stronger effect = lower value 0.987 | locus YNL307C, strain MCK1, stronger effect = lower value 0.999 | locus YNL322C, strain KRE1 (second series), stronger effect = lower value 1 | locus YNR049C, strain mso1, stronger effect = lower value 0.992 | locus YNR052C, strain pop2, stronger effect = lower value 0.995 | locus YOL012C, strain htz1 2.03 | locus YOL147C, strain pex11, stronger effect = lower value 1 | locus YOR001W, strain rrp6, stronger effect = lower value 0.998 | locus YOR061W, strain CKA2, stronger effect = lower value 1.01 | locus YOR069W, strain VPS5, stronger effect = lower value 0.989 | locus YOR070C, strain gyp1, stronger effect = lower value 0.979 | locus YOR080W, strain dia2, stronger effect = lower value 0.987 | locus YOR083W, strain WHI5, stronger effect = lower value 1 | locus YOR106W, strain vam3, stronger effect = lower value 1.01 | locus YOR136W, strain idh2, stronger effect = lower value 0.981 | locus YOR144C, strain elg1, stronger effect = lower value 1 | locus YOR184W, strain ser1, stronger effect = lower value 0.993 | locus YOR231W, strain MKK1, stronger effect = lower value 1 | locus YOR265W, strain rbl2, stronger effect = lower value 0.993 | locus YOR270C, strain vph1, stronger effect = lower value 1.01 | locus YOR290C, strain snf2, stronger effect = lower value 1 | locus YOR316C, strain cot1, stronger effect = lower value 0.99 | locus YPL051W, strain arl3, stronger effect = lower value 0.992 | locus YPL078C, strain atp4, stronger effect = lower value 1 | locus YPL106C, strain sse1, stronger effect = lower value 0.958 | locus YPL240C, strain hsp82, stronger effect = lower value 0.992 | locus YPL256C, strain CLN2, stronger effect = lower value 0.976 | locus YPR119W, strain clb2, stronger effect = lower value 0.974 | locus YPR141C, strain kar3, stronger effect = lower value 0.975 | locus YPR163C, strain tif3, stronger effect = lower value 0.981 | locus YPR167C, strain met16, stronger effect = lower value 0.971 | strain wtn01, stronger effect = lower value 0.978
